Assay results taken from PubChem BioAssay (NCI).
About 83,000 compounds went through this panel and 20% of them were active in at least one assay; those are over-represented in the sample as a whole.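 Values shown are percent growth following 48 h exposure of cells in 96-well plates to a single concentration of compound; below 10 was considered active.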 A number with no mark means an inactive call. Activity calls are given as the source filed them.

test system: MDA-MB-468 breast; test: NCI-60 one-dose screen, 48 h (100 = growth as untreated, 0 = no growth, -100 = all killed); details: 10 µM unless noted

In the case of COc1cc(C(=O)c2cnc(-c3ccc4cc[nH]c4c3)[nH]2)cc(OC)c1OC, the growth was -23.2% (active).
With COc1ccc(/C=N/Nc2ccnc3cc(Cl)ccc23)cc1Cl the growth was -71.9% (active).
For FC(F)(F)c1cccc(Nc2nc3ccccc3nc2Nc2cccc(C(F)(F)F)c2)c1, the growth was -12.9% (active).
With N#CC(=S)Nc1ccc(Cl)c(Cl)c1 the growth was -5.08% (active).
Cc1ccc2c(n1)C(=O)C(Cl)=C(Nc1cccc(C(C)C)c1)C2=O was tested, and the growth was -9.52% (active).
COc1ccc(-c2ccc3ncc4c(c3c2)n(-c2ccc(N3CCNCC3)c(C(F)(F)F)c2)c(=O)n4C)cn1 was tested, and the growth was -87% (active).
With Cc1ccc(S(=O)(=O)Oc2ccc3sc4cccc(NCCN(C)C)c4c(=O)c3c2)cc1 the growth was -91.7% (active).

First: S=C1CCCCCN1
Second: O[C@@H](c1cc(C(F)(F)F)nc2c(C(F)(F)F)cccc12)[C@H]1CCCCN1
The growth of the first is higher: 108% for the first, 42.6% for the second.

First: Cc1nc2ccc(-n3ncc(C(=O)c4cc5ccccc5[nH]4)c3N)cc2[nH]1
Second: c1ccc2cc3nc4cc5ccccc5cc4nc3cc2c1
The growth of the first is lower: 68.2% for the first, 117% for the second.

Compared with COc1cc2c(c(OC)c1OC)CCC(c1cccc(C(=O)Nc3ccc(Br)cc3)c1)O2 (stereo not given), COc1ccc(C(=O)c2ccc(C)cc2)c(OC)c1OC is lower in growth: 38.2% for the first, 20.5% for the second.

Compared with COc1ccccc1C(OC(C)=O)OC(C)=O, COc1cccc(OC(=O)c2ccccc2)c1OC(=O)c1ccccc1 is lower in growth: 98% for the first, 39.4% for the second.

Compared with COc1ccc(Cc2nc(C#N)c(N3CCN(c4ccc(F)cc4)CC3)o2)cc1, Cc1ccc(N2CCN(C(=S)c3cccs3)CC2)cc1 is higher in growth: 78% for the first, 88.7% for the second.

Going from CNC1=C([N+](=O)[O-])C(c2ccc(OC)cc2)C(C#N)=C(c2ccc[nH]2)O1 (stereo not given) to Cn1cnc([N+](=O)[O-])c1S(=O)(=O)Oc1ccc(Cl)cc1, the growth falls from 96.1% to 29.8%.

First: COC(=O)c1ccc(C(=Nc2ccc(N(C)C(=O)CN3CCN(C)CC3)cc2)c2c(O)[nH]c3ccc(C(=O)OC)cc23)cc1
Second: Cc1ccc(/C=C/C(=O)c2ccc(-n3cc(CN4CCN(c5cc6c(cc5F)c(=O)c(C(=O)O)cn6C5CC5)CC4)nn3)cc2)cc1
The growth of the first is lower: 62.5% for the first, 77.1% for the second.

First: O=[N+]([O-])c1ccc(C(Br)c2ccc([N+](=O)[O-])cc2)cc1
Second: CN1C(=O)CN2CCc3ccccc3C2c2cc(Cl)ccc21 (stereo not given)
The growth of the first is lower: 112% for the first, 115% for the second.

Compared with Oc1ccc(Cl)cc1Cc1cc(Cl)cc(Cl)c1O, C=C[C@@H]1C[C@@H]2Cc3cc(Cl)ccc3N1O2 is higher in growth: 18.4% for the first, 95.1% for the second.

Compared with COc1ccc(OC)c2ncccc12, Cc1cc(=O)c2c(C)ccc(C)c2[nH]1 is higher in growth: 89.9% for the first, 96.8% for the second.

First: O=C(O)CCCl
Second: CCCCCCC(=O)C(C)C
The growth of the first is lower: 94.6% for the first, 98.8% for the second.

First: FC(F)(F)C1=NNC(c2ccc3ccccc3c2)=NN1
Second: O=C(Nc1cccc(C(F)(F)F)c1)Nc1ccc(OCc2nnc(-c3ccc(Cl)cc3)o2)c(F)c1
The growth of the first is higher: 108% for the first, 68.2% for the second.

First: NC(=S)Cc1ccccc1
Second: C=CCN1C(=O)c2ccccc2C1=O
The growth of the first is lower: 89.8% for the first, 107% for the second.

Going from CC[C@]12C=CCN3CC[C@@]4(c5ccc(OC)cc5N(C)[C@H]4[C@@](O)(C(=O)OC)[C@@H]1OC(=O)CCN1CCc4ccccc4C1)[C@@H]32 to COC(=O)[C@@H](C)CNS(=O)(=O)N(c1cc(C(F)(F)F)cc(C(F)(F)F)c1)C1CCN(Cc2ccc(F)cc2)CC1, the growth falls from 69.7% to 23.6%.

Compared with Cc1cc(C(C)(C)C)cc(C)c1CC1=NCCN1, CCc1ccc(-c2ccc(-n3nc(C)c4c(N)nc(Cc5ccccc5)nc43)cc2)cc1 is lower in growth: 93.5% for the first, 38.9% for the second.

Compared with CC(=O)CC(=O)N(C)C, CCCCCCCCCCC[C@@H](C[C@H]1OC(=O)[C@H]1CCCCCC)OC(=O)[C@@H](CC(C)C)NC=O is higher in growth: 96.8% for the first, 101% for the second.

With CCOC(=O)c1c(-c2ccc(O)cc2)c(C#N)c2c(C#N)c(N)nn2c1N the growth was 35.2%.
